By % Inhibition is commonly meant the change of the read-out against control, counted positive when it falls.

About 540 (0.36%) of roughly 150,000 compounds showed an effect of 50% or more. The sample as a whole holds a higher share of strong results than the screen did.

The test system of the test is Plasmodium falciparum. The test is described as follows: Primary screen in NF54 nanoGlo assay, in single point, at 2uM, 72h; a lower Z score goes with more inhibition. The test is classed as functional, Erythrocyte. The note with it: timepoint 72 hour.
For the compound `COc1cccc(C(=O)C[n+]2cc(-c3ccc(Br)cc3)n(C)c2N)c1`, the “% Inhibition” value is recorded as 35% and the Z score was -0.41.
As for `CCn1cnc2c(N3CCCOC3)ncnc21`, the “% Inhibition” value is listed as -5% and the Z score stood at 0.67.
Taken in the same sequence, the figures for `CCCCN1C(=O)[C@](NS(=O)(=O)c2ccc(NC(C)=O)cc2)(C(F)(F)F)C(C(C)=O)=C1C` were -7% and 0.92.
As for `O=C(NCCOc1ccccc1)c1ccc(C(=O)NCCOc2ccccc2)s1`, the “% Inhibition” value is 56% and the Z score was -0.3.
Taken in the same sequence, the figures for `Clc1ccc(COc2ccc(Br)cc2CNc2ccc(-c3nc4ccccc4o3)cc2)c(Cl)c1` were -39% and 4.57.
The matching figures for `Cc1onc(-c2ccccn2)c1C(=O)NC1CCCCC1`: 12% and -2.28.
Turning to `CCCN1C(=O)c2ccccc2N2C(=O)CC[C@@]12C(=O)Nc1cccc(NC(C)=O)c1`, the “% Inhibition” value stood at 8% and the Z score is listed as -1.31.
Taken in the same sequence, the figures for `CCn1cnnc1NC(=O)c1cc(C)sn1` were 1% and -0.12.
Regarding `C[C@H]1[C@@H]2[C@@H](O)C([C@H](C)C(=O)NC3CCCC3)CC[C@@]2(C)CC[C@@H]1NC(=O)c1ccc(C#N)cc1` (some centres undefined), the “% Inhibition” value is recorded as 37% and the Z score worked out at 1.5.
For the compound `CC(=O)Nc1ccc(-c2cn(C)c[n+]2C)cc1`, the “% Inhibition” value is recorded as -42% and the Z score was 4.97.
The matching figures for `Cn1nc(N2CC[C@H](NC(=O)C3CCCCC3)C2)ccc1=O`: -6% and 0.81.
For `O=c1[nH]c2cc(Cl)c(S(=O)(=O)Cl)cc2[nH]1`, the “% Inhibition” value was 69% and the Z score was -7.82.
The matching figures for `CCc1cnccc1NC(=O)CCCC1CCOCC1`: -3% and 0.38.
The matching figures for `COc1ccc(-c2nn3c(N4CCN(CC=Cc5ccccc5)CC4)cc(C)nc3c2C)cc1OC`: 72% and -3.65.
On to `CCc1ccc(-c2cc3n(n2)C[C@@](C)(C(=O)NC2CCCCCC2)N(c2ccc(F)cc2)C3=O)cc1`, for which the “% Inhibition” value is reported as 0% and the Z score came out at 0.02.
The matching figures for `Cc1cccc(NC(=O)Cn2ccc3ccc(-c4nnc(C)o4)cc32)c1`: 6% and -0.76.
The matching figures for `O=C(N[C@H]1CCc2cc(F)c(F)c(F)c21)N1CCn2ncnc2C1`: -5% and 1.12.
Taken in the same sequence, the figures for `O=C(C[C@H](n1cccn1)C(F)(F)F)N1CCN(C2CC2)c2ccc(Cl)cc21` were -2% and 0.26.
With `COCCNc1c(-c2ccccc2)nc2sc(C(=O)NCc3cccnc3)c(C)n12`, the “% Inhibition” value is -31% and the Z score is 3.13.
The matching figures for `N#Cc1c(NC(=O)Nc2cn3ccccc3c2C#N)cn2ccccc12`: 65% and 1.13.
Taken in the same sequence, the figures for `Cc1cc(C)n(Cc2c(C(=O)NCc3ccc(N(C)C)cc3)noc2C)n1` were -13% and 1.35.
Taken in the same sequence, the figures for `CCOC1CC(NC2CC(c3ccc(F)cc3)C2)C12CCC2` (centres undefined) were 85% and -15.92.
Take `COc1nc(N[C@H]2CCCN(C)C2)ncc1F`: the “% Inhibition” value is given as 3% and the Z score was -0.5.
The matching figures for `O=C(CCc1ccc(Cl)c(C(F)(F)F)c1)N1CC[C@H](N2CCc3ccccc3C2)C1`: 50% and -7.74.
The matching figures for `CCc1cccc(C)c1NC(=O)Cn1cc(-c2ccccc2)c2ncn(CC)c(=O)c21`: 4% and -0.57.
Taken in the same sequence, the figures for `CCCN1CCC(NCc2ccc(-c3cccc(Cl)c3Cl)o2)CC1` were 55% and -11.87.
As for `Cc1ccccc1NC(=O)[C@H]1c2cccc[n+]2CC(=O)N1c1ccc2c(c1)OCO2`, the “% Inhibition” value is listed as -9% and the Z score came out at 1.37.
As for `O=C(c1n[nH]c2c1CCc1ccccc1-2)N1CCCCCC1`, the “% Inhibition” value is given as -15% and the Z score is 1.3.
Taken in the same sequence, the figures for `Clc1ccc(C[n+]2ccc(-c3nc4ccccc4o3)cc2)c(Cl)c1` were 79% and -11.4.
The matching figures for `CCOC(=O)c1ccc(NC(=O)CC2CCC2)cn1`: 3% and -0.29.
Taken in the same sequence, the figures for `Cc1cc(N)n(-c2nc(-c3ccccc3)cc(=O)[nH]2)n1` were 35% and 0.14.
Regarding `Cn1cccc1-c1nc2cc(N)ccc2[nH]1`, the “% Inhibition” value came to -3% and the Z score is 0.34.
For the compound `CCN1C[C@H](Nc2ncnc3sc(C)cc23)[C@@H](OC)C1`, the “% Inhibition” value turned out to be -9% and the Z score is 1.14.
As for `Cc1cnn(C)c1CN1CCOC[C@H]1c1nc(-c2ccccc2)no1`, the “% Inhibition” value was found to be 16% and the Z score is -2.06.
Taken in the same sequence, the figures for `Cc1cccn(CC(=O)N2CCC(=O)[C@@H](C)C2)c1=O` were 2% and -0.36.
Taken in the same sequence, the figures for `O=C(ON1C(=O)CCC1=O)c1cccc(F)c1` were 34% and -3.87.
Take `CCOC(=O)c1nc(NCC2CCN(Cc3ccccc3F)CC2)c2ccccc2n1`: the “% Inhibition” value is -6% and the Z score is 1.09.
For the compound `O=C(COc1ccc(Cl)cc1)N1CC[C@H](Oc2ccc3ccccc3n2)C1`, the “% Inhibition” value was -18% and the Z score amounted to 3.35.
As for `C[C@@H](CN)N(C)c1ccnc2cc(Br)cnc12`, the “% Inhibition” value is recorded as 99% and the Z score was -17.88.
As to `COc1ccc(-c2c[n+](-c3ccc(Cl)cc3)c3n2CCCCC3)cc1`, the “% Inhibition” value is 64% and the Z score is -6.22.
Taken in the same sequence, the figures for `COc1cccc(S(=O)(=O)N2CCC(c3cc(N)on3)CC2)c1` were 19% and -2.95.
As to `Fc1ccc(-c2nc3c(cnn3C3CCCC3)[nH]2)cc1`, the “% Inhibition” value was -6% and the Z score was 0.81.
Taken in the same sequence, the figures for `O=C(c1nnn(-c2ccccc2Cl)c1-c1cccnc1)N1CCC(Cc2ccccc2)CC1` were 40% and -5.19.
The matching figures for `Cc1nn(C)c(Cl)c1C(=O)Nc1ccc2ccccc2c1`: 10% and -1.64.
The matching figures for `CCOC(=O)N1CCC(C)(CN2CCS(=O)(=O)C[C@@H](C)C2)CC1`: -13% and 1.46.
As for `Cc1ccc(S(=O)(=O)N2CCN(C(=O)NCc3nccn3C)CC2)cc1`, the “% Inhibition” value is given as -12% and the Z score is reported as 2.31.
As to `CCCC1CCC(c2ccc(OC(=O)c3cccc(C(=O)OC)n3)cc2)CC1` (centres undefined), the “% Inhibition” value is given as -10% and the Z score came to 1.93.
Consider `CCC1CN(C(=O)NCc2cc(OC)no2)CC(C)O1` (centres undefined), for which the “% Inhibition” value was found to be -11% and the Z score was 2.2.
Taken in the same sequence, the figures for `Cc1ccc(-n2nc(C)cc2NS(=O)(=O)c2c(C)nn(C(C)C)c2C)nn1` were -9% and 1.42.
As for `Cc1ccc(-c2nnc(-c3nc(NCc4ccc(F)cc4)c4ccccc4n3)o2)cc1`, the “% Inhibition” value is on record as -11% and the Z score is 2.05.
Taken in the same sequence, the figures for `COc1cc([C@H](CC(=O)NC2CCN(Cc3ccccc3)CC2)N2Cc3ccccc3C2=O)cc(OC)c1OC` were 68% and -9.85.
Taken in the same sequence, the figures for `Cc1cc(NC(=O)c2ccc3ccccc3c2)n(-c2nc3c(c(=O)[nH]2)CCC3)n1` were 2% and -0.26.
Taken in the same sequence, the figures for `Cc1cccc(C(NC(=O)[C@@H]2CCCO2)C(F)(F)F)c1` (some centres undefined) were -6% and 0.81.
For `CCN(c1noc(C2CCN(C(=O)C(C)C)CC2)n1)C(C)C`, the “% Inhibition” value came out at -18% and the Z score is reported as 2.32.
The matching figures for `CCc1ccc(C2=C[C@@H](c3cccc(OC)c3)n3ncc(C(=O)Nc4ccc(C)cc4)c3N2)cc1`: 60% and -5.98.
The matching figures for `CCc1c(C)nc(C)nc1N1CC[C@H](NC(=O)c2cc(C)on2)[C@@H](O)C1`: 8% and -1.41.
Taken in the same sequence, the figures for `CCCc1cnc(C)nc1-c1ccnc2c1ccn2C` were -4% and 0.73.
For `Cc1ncsc1C(=O)N1CCC2(CCCCC2)C1`, the “% Inhibition” value is reported as 37% and the Z score came to -5.42.
As to `NC(=O)Cc1nc(CC(F)(F)F)n(C2CCCCC2)n1`, the “% Inhibition” value is 0% and the Z score is listed as 0.02.
Regarding `CC[n+]1ccc(-c2ncc(-c3ccc(C(C)(C)C)cc3)o2)cc1`, the “% Inhibition” value was 66% and the Z score is reported as -12.84.
Taken in the same sequence, the figures for `COc1ncnc2c1CN(C(=O)NCC1(Cc3ccccc3)CCC1)CC2` were 29% and 1.68.
Taken in the same sequence, the figures for `Cc1ccc(S(=O)(=O)Nc2c(S(=O)(=O)c3ccc(C)cc3)c3nc4ccccc4nc3n2C[C@H]2CCCO2)cc1` were 48% and -4.28.
The matching figures for `O=C(c1ccc(-c2cn(-c3ccccc3)cn2)cc1)N1CCOC[C@@H](O)C1`: 5% and -0.8.
On to `CCCc1nc(CN2CCc3ccc(F)cc3C2)no1`, for which the “% Inhibition” value was -4% and the Z score amounted to 0.53.
The matching figures for `Nc1nnc(N[C@H]2COc3ccccc32)[nH]1`: 0% and 0.03.
Taken in the same sequence, the figures for `Cc1cccc(OC2CN([C@@H](C)CCN(C)C)C2)c1` were -19% and 2.04.
The matching figures for `O=C(c1ccc(F)cc1)N1CCC(N2CCS(=O)(=O)CC2)CC1`: -12% and 1.04.
On to `Cc1cccc2c(-c3cc(N)nc(N)n3)c[nH]c12`, for which the “% Inhibition” value was 85% and the Z score is recorded as -9.19.
The matching figures for `CC(C)Nc1nc2nonc2n2nnnc12`: 31% and -3.95.
The matching figures for `O=C(N[C@@H](Cn1nccn1)c1ccccc1)c1cc(Br)ccc1Cl`: 57% and -6.89.
The matching figures for `CN1CCC(Oc2cc(NC(=O)c3cscn3)ccn2)CC1`: -16% and 1.85.
For the compound `CC(C)CNC(=O)[C@H](C)NCCn1cccn1`, the “% Inhibition” value stood at -2% and the Z score is recorded as 0.23.
Taken in the same sequence, the figures for `CCCN(CCc1cccs1)C(=O)CCc1cscn1` were -14% and 1.18.
Taken in the same sequence, the figures for `CC(=O)Nc1ncc(Br)cc1C` were 33% and -0.41.
As for `CC1=C(C(=O)NCCC(F)(F)F)Cn2nnnc2N1C`, the “% Inhibition” value was 0% and the Z score came out at 0.01.
The matching figures for `O=C(Cn1ccc([C@H]2CCCNC2)n1)NCc1c(F)cccc1Cl`: 0% and -0.03.
The matching figures for `c1ccc(CN2CC[C@H](N3CCOCC3)C2)cc1`: 3% and -0.34.
The matching figures for `O=S(=O)(Nc1cccc2cccnc12)c1cccs1`: 55% and -5.93.
In the case of `CC(=O)Oc1ccc(N2C(=O)[C@@H]3[C@H](Cc4ccccc4)N[C@]4(C(=O)Nc5c4ccc(Cl)c5C)[C@@H]3C2=O)cc1`, the “% Inhibition” value is recorded as -4% and the Z score stood at 0.38.
Taken in the same sequence, the figures for `Cc1cc(C)nc(NC[C@H]2CCCO2)n1` were -5% and 0.64.
Taken in the same sequence, the figures for `CCN1C(=O)c2ccccc2N2C(=O)CC[C@@]12C(=O)Nc1cccc(OC)c1` were 92% and -11.06.
The matching figures for `Cc1cn2nc(C(=O)NCCc3ccccc3)cc2c(=O)[nH]1`: 3% and -0.45.

Source of the values: ChEMBL document CHEMBL4888484, “Replenishing the malaria drug discovery pipeline: Screening and hit evaluation of the MMV Hit Generation Library 1 (HGL1) against asexual blood stage Plasmodium falciparum ,using a nano luciferase reporter read-out” (2022).
